Results published in PubChem BioAssay AID1946 (Johns Hopkins Ion Channel Center, 2009).
In all, about 2,400 compounds went through this assay and about 180 (7.5%) were called active. The entries come from a sample that favours actives as a whole. Unmarked numbers belong to inactive results.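 Rule for the calls: active = readout below zero, meaning a drop past 3 SD under the dofetilide-free negative control mean; inactive = the rest.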

biological target: Potassium voltage-gated channel subfamily KQT member 2 (Rattus norvegicus) (UniProt O88943); test: KCNQ2 blockade in CHO cells – cell-based, FluxOR thallium flux, counter-screen for hERG block protector project, confirmation (AID 1946); settings: FluxOR thallium flux fluorescence, at 10 µM, hits give low values, zero marks the 3-SD hit cutoff
Sequence (O88943 whole entry, looked up): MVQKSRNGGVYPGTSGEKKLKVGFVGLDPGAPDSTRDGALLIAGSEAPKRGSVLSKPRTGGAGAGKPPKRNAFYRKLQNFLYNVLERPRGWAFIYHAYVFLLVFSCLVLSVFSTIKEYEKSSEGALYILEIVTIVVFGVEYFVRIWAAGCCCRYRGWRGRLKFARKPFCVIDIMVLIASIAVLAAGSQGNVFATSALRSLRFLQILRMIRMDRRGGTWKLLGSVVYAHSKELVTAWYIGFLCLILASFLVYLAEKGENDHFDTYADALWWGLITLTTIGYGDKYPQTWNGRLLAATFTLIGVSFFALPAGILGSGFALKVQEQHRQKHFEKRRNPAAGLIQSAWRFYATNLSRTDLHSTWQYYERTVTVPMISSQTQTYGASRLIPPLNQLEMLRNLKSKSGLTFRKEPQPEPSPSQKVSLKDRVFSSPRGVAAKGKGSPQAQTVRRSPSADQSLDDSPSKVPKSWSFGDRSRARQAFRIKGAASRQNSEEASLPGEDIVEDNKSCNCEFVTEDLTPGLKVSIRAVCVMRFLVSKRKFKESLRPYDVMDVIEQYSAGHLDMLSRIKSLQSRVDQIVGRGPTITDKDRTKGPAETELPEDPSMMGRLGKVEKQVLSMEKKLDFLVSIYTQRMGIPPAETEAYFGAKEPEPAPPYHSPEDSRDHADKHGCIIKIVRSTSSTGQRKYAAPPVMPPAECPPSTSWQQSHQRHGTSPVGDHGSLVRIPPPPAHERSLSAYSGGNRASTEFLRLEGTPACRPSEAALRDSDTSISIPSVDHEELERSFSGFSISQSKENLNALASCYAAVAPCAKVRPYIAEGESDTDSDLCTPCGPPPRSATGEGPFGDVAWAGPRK

Row | SMILES | activity change vs negative control
1 | O=C(Nc1cccn(Cc2c(Cl)cccc2Cl)c1=O)c1ccccc1Cl | -1.1% (active)
2 | C=CCN(CC=C)C(=S)NC(=O)Cc1cccc2ccccc12 | 25.1%
3 | O=S(=O)(NC(=S)NC1CCCCC1)c1ccc(Cl)cc1 | 34.4%
4 | COC(=O)c1ccc(NC(=S)NC(=O)c2cc(-c3ccccc3)nc3ccccc23)cc1 | 28.9%
5 | COc1ccccc1C(=O)Nc1ccc(C(=O)N2CCCC2)cc1 | 14.7%
6 | Cc1cccc(N=Cc2cc(Br)cc(Cl)c2O)c1 | 61.7%
7 | Cc1cccc(NC(=S)NC(=O)c2ccc(Br)o2)c1C | 27.3%
8 | CC1=NN(C(=O)c2ccc(Cl)cc2)C(O)(c2ccccc2)C1 (stereo not drawn) | 16%
9 | O=C(CSc1ncnc2c1cnn2-c1ccc(Cl)cc1)NCc1ccc2c(c1)OCO2 | 12%
10 | CCc1ccc(NC(=O)C(=O)NNC(=O)c2ccc(OC)cc2)cc1 | 122%
11 | COc1ccc(C(=O)CC(=O)C(=O)Nc2ccc(C)cc2Cl)cc1 | 39.7%
12 | CN(C)Cc1c(C(=O)N/N=C/c2ccccc2OCc2c(F)cccc2Cl)nnn1-c1nonc1N | -0.5% (active)
13 | O=S(=O)(NC(=S)NC1CCCCC1)c1ccc(Br)cc1 | 36.7%
14 | O=C(NC(=S)Nc1cccnc1)c1cc2ccccc2o1 | 31.9%
15 | Cc1[nH]n(-c2cccc3ccccc23)c(=O)c1/C=N/c1sc2c(c1C#N)CCC2 | 23.1%
16 | CCC1(C)Cc2c(sc3nc(SC)[nH]c(=S)c23)CO1 (stereo not drawn) | 131%
17 | COc1cc(C(=O)Nc2ccc(O)cc2C(=O)O)ccc1OC(C)=O | 3.8%
18 | CCSc1nc(=S)cc(C)[nH]1 | 78.1%
19 | COc1ccc(C(=O)CC(=O)C(=O)Nc2ccccc2Cl)cc1 | 73.9%
20 | O=C(CCC1CCCC1)NNC(=O)c1cccc(Cl)c1 | 39.5%
21 | Cc1cc(OCc2ccc(C(=O)Nc3ccc(C(=O)O)cc3)o2)ccc1Cl | 5.6%
22 | S=c1nc(COc2ccccc2)[nH]c2ccccc12 | 159%
23 | CCCN(Cc1ccccc1)C(=S)NC(=O)c1ccccc1[N+](=O)[O-] | 120%
24 | CC(C)(C)c1ccc(C(=O)CC(=O)c2cc(Cl)ccc2O)cc1 | 9.8%
25 | COc1cccc(/C=N/Nc2nc3ccccc3[nH]2)c1O | 24.7%
26 | COc1cccc(C2C3=C(N=c4s/c(=C\c5ccc(OCC(=O)O)cc5)c(=O)n42)c2ccccc2CC3)c1 (stereo not drawn) | -16.7% (active)

Row | SMILES | activity change vs negative control
27 | C=CCn1c(=S)[nH]c2ccc(Br)cc2c1=O | 40.2%
28 | Cc1ccc(C(=O)CC(=O)COc2ccc(Cl)cc2C)cc1 | 13.2%
29 | CCNC(=O)C/C(C)=N/NC(=O)C(=O)Nc1ccc(CC)cc1 | 26.8%
30 | Cc1ccccc1NC(=O)C(=O)NNC(=O)COc1ccc2ccccc2c1 | 48.1%
31 | CC(=O)c1c(NC(=O)c2ccccc2)[nH]c(-c2ccccc2)nc1=S | 30.6%
32 | COc1ccc(C(=O)N2CCN(Cc3ccc4c(c3)OCO4)CC2)cc1[N+](=O)[O-] | 4.4%
33 | O=C(NC(=S)Nc1ccccc1)c1cccs1 | 17.9%
34 | S=c1nc(Cc2ccccc2)[nH]c2ccccc12 | 98.8%
35 | Cc1cc(C)c2nc(NC(=O)C3CCCO3)sc2c1 (stereo not drawn) | -2.4% (active)
36 | CC1CCc2c(sc3[nH]c(=S)n(C)c(=O)c23)C1 (stereo not drawn) | 100%
37 | CCOC(=O)c1ccc(NC(=O)Cn2nnc(-c3ccccc3)n2)cc1 | -3.4% (active)
38 | COc1cc(-c2nnc(SCC(=O)O)n2-c2ccccc2)cc(OC)c1OC | 0.6%
39 | CCN(CC)CCCNC(=O)c1cn(-c2cccc(OC)c2)c(=O)c2ccccc12 | -4% (active)
40 | Cc1nnc(NC(=O)C2CCCN(S(=O)(=O)c3ccccc3C(F)(F)F)C2)s1 (stereo not drawn) | 19.4%
41 | O=C(NC(=S)NC1CCCc2ccccc21)c1ccco1 (stereo not drawn) | 28.4%
42 | CCCOc1ccc(OC(=O)c2ccc(Br)o2)cc1 | 20.9%
43 | CCOc1ccc(C(=O)N/N=C/c2cc([N+](=O)[O-])cs2)cc1 | 5.6%
44 | Nc1nc(O)c(N=Nc2ccc(S(N)(=O)=O)cc2)c(=O)[nH]1 | -2% (active)
45 | COc1cc(/C=C2/SC(=S)N(CC(=O)O)C2=O)ccc1OCC(=O)Nc1ccc(C)c(C)c1 | -3.8% (active)
46 | CC(C)OC(=O)CSc1nnc(C2CCCCC2)n1N | 6%
47 | Cc1c(-c2ccccc2)sc2nc[nH]c(=S)c12 | 75%
48 | CCOc1ccc(NC(=S)NS(=O)(=O)c2cc(Br)ccc2OCC)cc1 | 50.4%
49 | CCn1c(=S)[nH]c2c(c1=O)C(C)(C)Cc1ccccc1-2 | 49.8%
50 | COc1ccc(CCNC(=O)C(=O)Nc2ccc3c(c2)OCO3)cc1OC | 8.8%
51 | O=C(Nn1cnnc1)c1ccncc1 | 12.7%
52 | Cc1ccc(NC(=S)NC(=O)c2sc3ccccc3c2Cl)c(C(=O)O)c1 | 36.9%

Row | SMILES | activity change vs negative control
53 | CCOc1ccc(N(CC)C(=O)COc2cc(=O)n(C)c3ccccc23)cc1 | -3.3% (active)
54 | COc1ccc(S(=O)(=O)N2CCCC(C(=O)Nc3ccc(OC)c(OC)c3)C2)cc1 (stereo not drawn) | 5.6%
55 | O=c1c2cc(Cl)ccc2nc(-c2ccc([N+](=O)[O-])cc2)n1O | 54.4%
56 | CC1CCN(C(=S)NC(=O)c2ccc(C(C)(C)C)cc2)CC1 | 38.5%
57 | O=C(NC(=S)NNC(=O)c1cccs1)c1ccc(Br)o1 | 18.8%
58 | O=C(Nc1nc(=O)c2ccccc2s1)c1ccc(Cl)cc1 | 23.9%
59 | CCCCCn1c(=S)[nH]c2ncccc2c1=O | 48.4%
60 | COc1ccc(-c2nc(=S)c3ccc4ccccc4c3[nH]2)cc1 | 74.5%
61 | O=C(Cn1c(=O)c2cccn2c2ccccc21)NCCc1ccc(Cl)cc1 | -3.5% (active)
62 | COc1ccc(N(CC(=O)NCc2cccnc2)S(=O)(=O)c2ccccc2[N+](=O)[O-])c(OC)c1 | 4.1%
63 | COC(=O)c1sc(NC(=S)NC(=O)c2ccccc2C)nc1C | 41%
64 | O=C(CN1C(=O)COc2ccccc21)NCCCN1CCOCC1 | 6.2%
65 | O=C(COc1ccc2ccccc2c1Br)Nc1cccnc1 | 0.9%
66 | O=C(COC(=O)C1CCC(=O)N1)Nc1ccc(Oc2ccccc2)cc1 (stereo not drawn) | 10.5%
67 | CCN(CC)C(=S)NC(=O)c1ccc(Cl)cc1Cl | 32%
68 | Cn1cc(CCC(=O)N2CCCC(Nc3ccc(F)cc3)C2)cn1 (stereo not drawn) | -2% (active)
69 | Cn1nnnc1SCC(=O)Nc1ccccn1 | 8.7%
70 | CCOC(=O)c1sc(NC(=S)NC(=O)c2ccccc2)nc1C | 20.3%
71 | Cc1ccccc1NC(=O)CN1C(=O)S/C(=C\c2ccc(-c3cc(C(=O)O)ccc3C)o2)C1=O | 10.7%
72 | Cc1cc(C(=O)NP(=O)(N2CCOCC2)N2CCOCC2)c(C)n1-c1ccc(Br)cc1 | -0.1% (active)
73 | CCC1(c2ccc(Cl)cc2)NC(=S)N(c2ccc(C)c(C)c2)N1 (stereo not drawn) | 124%
74 | Cc1cccc(NC(=O)CN2C(=O)S/C(=C\c3cccn3-c3cccc(C(=O)O)c3)C2=O)c1 | 5.2%
75 | COc1cccc(C(=O)NNC(=O)C(=O)Nc2cccc(Cl)c2C)c1 | 83.6%
76 | Cc1ccc(-c2nc3ccc(Cl)cc3c(=O)n2O)cc1 | 118%
77 | O=c1c2cc(Cl)ccc2nc(-c2ccc(Cl)c(Cl)c2)n1O | 150%
78 | CCOC(=O)c1c(NS(C)(=O)=O)sc2c1CCC(C)C2 (stereo not drawn) | 40.9%

Row | SMILES | activity change vs negative control
79 | Cc1cc(Cl)ccc1OC(C)C(=O)NCCc1ccc2c(c1)OCCO2 (stereo not drawn) | -9.4% (active)
80 | Cc1cccc(N2CCN(C(=O)Cc3c(C(=O)O)[nH]c4ccc(Cl)cc34)CC2)c1C | 38.6%
81 | Cc1ccc(C(C)NC(=O)c2ccc3c(c2)OCO3)cc1C (stereo not drawn) | 58.4%
82 | CCCn1c(SCN2C(=O)c3ccccc3C2=O)nc2cc(Cl)ccc2c1=O | 50.5%
83 | COc1ccccc1CC(=O)Nc1ccc(OC)c(OC)c1 | 9.2%
84 | O=C(CCc1ccccc1)Nc1nnc(-c2ccccn2)o1 | -2.9% (active)
85 | CS(=O)(=O)N(CCc1ccccc1)CC(=O)N1CCN(c2ccc(F)cc2)CC1 | 1.7%
86 | CCOC(=O)Cc1nc2ccccc2o1 | 11.7%
87 | Cc1onc(-c2ccccc2)c1C(=O)NC(=S)Nc1sc2c(c1C#N)CCCC2 | 10.5%
88 | COc1ccccc1NC(=O)C(=O)NNC(=O)c1ccco1 | 47.8%
89 | COc1cc2c(cc1OC)C(c1ccc([N+](=O)[O-])cc1)N(C(C)=O)CC2 (stereo not drawn) | -4% (active)
90 | CCN(CC)CCCN1C(=O)c2oc3ccccc3c(=O)c2C1c1cccs1 (stereo not drawn) | 44.2%
91 | C=CCn1c(O)c(N=NC(=S)Nc2ccccc2F)c2cc(S(=O)(=O)N3CCOCC3)ccc21 | -2.3% (active)
92 | O=C(CN1C(=O)S/C(=C\c2cccs2)C1=O)Nc1ccc(O)c(C(=O)O)c1 | 7.9%
93 | O=C(NC(=S)NCCc1ccccc1)c1cccc(Cl)c1 | 5.4%
94 | CCCN1C(=O)/C(=C/c2ccc3c(c2)OCO3)NC1=S | 19.4%
95 | O=C(CCc1ccccc1)NC(=S)Nc1cc(C(F)(F)F)ccc1N1CCOCC1 | -15.9% (active)
96 | Cc1ccc(C(=O)NNC(=S)NC(=O)c2ccccc2)cc1 | -4.5% (active)
97 | O=c1ccn(Cc2ccc(F)cc2)c2ccnc(C(F)(F)F)c12 | -1.9% (active)
98 | CC(=O)C1=C(O)C(=O)N(c2cccnc2)C1c1ccc(Cl)cc1 (stereo not drawn) | -2.8% (active)
99 | CC(C)C(=O)Nc1cccc(C(=O)Nc2ccccc2C(=O)O)c1 | 13.7%
100 | C/C(O)=C/c1nc2ccccc2[nH]c1=O | -2% (active)
101 | O=C(CCN1C(=O)/C(=C\C=C\c2ccccc2)SC1=S)Nc1cccc(C(=O)O)c1 | 0.8%
102 | CC1Cc2ccccc2N1C(=S)NC(=O)C1(C)CC1(Cl)Cl (stereo not drawn) | 59.5%
103 | Cc1cc(C)n(-c2nc3sc4c(c3c(=O)[nH]2)CCCC4)n1 | 28%
